Compound activity (PubChem BioAssay)
A selection: hits, their analogues and other compounds. The true share with any hit is near 7.5%.
NPC1 promoter act – NPC1 promoter activation; Huh7 NPC1 promoter luciferase reporter, 24 h; Potency, µM (highest dose often 9.22 µM), without a hit: at the top dose activation, hits mostly activators; hit rate 2.4% among 320,000; AID 485313; also: % of control where 0% means no effect; nearly all actives have a fitted effect of over 60% in size
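In 1536-well qHTS, Huh7 cells harboring an NPC1 promoter–luciferase construct received compound for 24 h; activation was quantified by luminescence following luciferase reagent addition.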
KinaseGlo FLuc – Kinase-Glo luciferase inhibition (counter-screen); Q27757; Kinase-Glo luciferase, ATP luminescence, 8 min; Potency, µM (series often up to 38.3 µM), for inactives: at the highest dose activity change, negative = inhibition, hits mostly inhibitors; hit rate 0.28% among 200,000; also: % is scaled to controls: 0 for no effect and ±100 for the full control effect; nearly all actives have a fitted effect of over 60% in size
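Compounds were added to a substrate mix at pH 7.2 (50 mM imidazole, 10 uM ATP, within the enzyme's linear range), followed by Kinase-Glo detection reagent; luminescence was measured after 8 minutes at ambient temperature.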
ELG1 genotoxic – genotoxicity induction in ELG1-luciferase HEK293T cells; HEK293T ELG1-luciferase reporter, luminescence, 16 h; Potency, µM (top dose mostly 46 µM), without a hit: at the highest dose activity change, positive = activation, actives largely listed as activators; hit rate 1.3% among 330,000; also: % of control where 0% means no effect; nearly all actives have a fitted effect of over 60% in size
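After overnight (16 hr) compound treatment at 37 °C, ELG1-luciferase HEK293T cells were lysed with ONE-Glo; luminescence quantified 30 min later at room temperature.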
SMN2 splice enh – enhancers of SMN2 splice variant expression; HEK293 SMN2-luciferase splicing reporter, luminescence, 30-36 h; Potency, µM (titrated, usually from 46.1 µM), without a hit: at the highest dose activity change, positive = activation, usual class: activators; hit rate 2.8% among 210,000; AID 1458; also: % of control where 0% means no effect; nearly all actives have a fitted effect of over 55% in size
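HEK293 cells carry an SMN2 […]–luciferase reporter in which exon 7 inclusion puts luciferase in frame. Cells were plated 10-12 h before compound addition, then incubated 30-36 h at 37C. ONE-Glo luminescence was read; sodium butyrate at 4.5 mM final served as control.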
Rab9 prom act – activates the Rab9 promoter | Potency, µM (doses to about 9.22 µM), for the others: at the top dose activation, negative = inhibition, usual class: activators | Huh7 Rab9 promoter-luciferase reporter, luminescence, 24 h | hit rate 2.8% among 320,000; also: % of control where 0% means no effect; nearly all actives have a fitted effect of over 60% in size
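Luminescence read-out: Huh7 cells stably expressing Rab9-luciferase, treated 24 h with compound at 37 °C, then lysed with luciferase reagent for 10 min at ambient before reading.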
FLuc counter – firefly luciferase modulation, counter-screen for miR-21 project. P08659. purified FLuc, Km substrates, luminescence inhibition. Potency, µM (series often up to 57.5 µM), for inactives: top-dose activity change, negative = inhibition, usual class: inhibitors. hit rate 6.9% among 360,000. AID 588342;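 also: plate controls were vehicle for no effect and reference inhibitor for full effect; nearly all actives have a fitted effect of over 55% in size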
Target sequence (P08659 whole entry, looked up): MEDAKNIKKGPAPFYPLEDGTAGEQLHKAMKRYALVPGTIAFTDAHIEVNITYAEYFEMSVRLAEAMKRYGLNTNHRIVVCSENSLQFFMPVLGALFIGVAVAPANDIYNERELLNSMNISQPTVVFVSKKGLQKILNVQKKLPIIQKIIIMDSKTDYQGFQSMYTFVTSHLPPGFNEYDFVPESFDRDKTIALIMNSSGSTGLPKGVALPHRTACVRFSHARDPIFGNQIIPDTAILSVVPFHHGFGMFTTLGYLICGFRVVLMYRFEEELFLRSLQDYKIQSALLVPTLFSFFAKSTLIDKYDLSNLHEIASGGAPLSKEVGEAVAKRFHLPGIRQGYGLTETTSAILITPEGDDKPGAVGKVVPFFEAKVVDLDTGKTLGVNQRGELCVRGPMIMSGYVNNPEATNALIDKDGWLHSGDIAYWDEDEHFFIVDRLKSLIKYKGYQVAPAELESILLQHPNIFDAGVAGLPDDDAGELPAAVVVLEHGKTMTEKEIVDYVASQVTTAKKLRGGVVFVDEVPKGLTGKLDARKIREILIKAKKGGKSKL
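Purified P. pyralis luciferase, 10 nM final, with Km-level 10 uM D-luciferin and 10 uM ATP in 50 mM Tris acetate pH 7.5, 10 mM Mg acetate, 0.01% Tween-20, 0.05% BSA; 6-point qHTS titration about 60 µM downward; luminescence read.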
* = called active by the depositor; ? = inconclusive; . = no result given; [ ] = another dose, or the depositor's remark. Calls follow the shape of the dose curve; as a rule, active = well fitted curve in the direction sought with a large enough effect; inconclusive = small, poorly fitted or top-dose-only effect, or another doubt; inactive = no such curve, though single readings can be large; an effect the other way counts as inactive or inconclusive. Potency is read from the fitted curve at half-maximal effect.

SMILES	NPC1 promoter act	KinaseGlo FLuc	ELG1 genotoxic	SMN2 splice enh	Rab9 prom act	FLuc counter
O=C(Nc1ccc2c(c1)OCCO2)C(=S)NCc1ccccc1	16.8%	-1.5%	10.4%	?	24.8%	6.01µM*
O=C(Nc1cnc2sccn2c1=O)c1ccc(Cl)cc1Cl	0.447µM*	-15.7%	2.59µM*	8.91µM*	1µM*	2.13µM*
CC(=O)CCC(=O)N1CCC(n2nccc2NC(=O)c2ccccc2C)CC1	3.0%	.	0.4%	.	6.2%	1.7%
COCC(=O)N1CCC(n2nccc2NC(=O)c2ccccc2OC)CC1	-0.4%	.	23.8%	.	10.8%	5.7%
O=C(Nc1nc(COc2ccccc2)cs1)c1ccccc1F	7.8%	-5.2%	8.9%	-43.1%	0.7%	26.9µM*
O=C1C2C3CCC(C3)C2C(=O)N1Cc1ccccc1 (stereo not given)	0.0%	2.0%	0.0%	2.3%	-1.3%	-9.6%
COc1ccc(NC(=O)c2sc3nc(-c4cc5ccc(OC)cc5oc4=O)[nH]c(=O)c3c2C)cc1	.	.	.	.	.	-9.2%
Cc1ccc(-c2nc(N/N=C/c3cccnc3)c3ccccc3n2)cc1	?	7.94µM*	?	?	3.55µM*	0.12µM*
Cc1cc(C)c(C(=O)CSc2nnc(C)s2)c(C)c1	-4.1%	1.4%	-5.3%	-14.0%	0.0%[1.84 µM]	-1.4%
CC(C)c1ccc(/C=C/C(=O)N2CCCCCC2)cc1	14.5%	3.9%	?	-19.1%	1.4%	15.1µM*
Oc1ccc(Cl)cc1N=Nc1ccccc1	-26.5%	.	6.8%	.	0.0%	13.5µM*
O=C(CCCOc1ccc(Cl)cc1Cl)Nc1ccccn1	1.9%	-1.6%	?	9.0%	-3.1%	16.9µM*
COc1cccc(N/C=C/C(=O)c2ccc(Cl)cc2)c1	0.501µM*	-27.4%	1.16µM*	4.47µM*	0.501µM*	0.536µM*
Cc1cccnc1NC(=O)c1ccc2c(c1)NC(=O)C(C)S2 (stereo not given)	8.9%	.	?	.	1.6%	16.9µM*
COC(=O)Cn1ncc2c3ccccc3n(Cc3ccccc3)c2c1=O	-0.8%	20.5%	-7.4%	6.4%	-3.9%	-0.9%
O=C(Nc1cccc([N+](=O)[O-])c1)c1cnccn1	6.1%	1.0%	1.2%	18.7%	0.8%	-2.3%
CCCCN1C(=O)c2ccc(C(=O)Nc3cccc(C)c3C)cc2C1=O	0.9%	4.0%	10.8%	-5.7%	-4.0%	0.1%
COc1n[nH]c(C(=O)Nc2nc3ccccc3s2)c1[N+](=O)[O-]	?	-1.3%	16.4µM*	11.2µM*	?	15.1µM*
CCN(CC(=O)Nc1ccc(OC)cc1)CC(=O)Nc1ccc2c(c1)OCO2	-2.8%	.	-0.1%	.	0.8%	2.9%
O=C(Nc1ccc(Br)cc1)c1ccco1	?	-3.7%	7.08µM*	11.2µM*	3.16µM*	13.5µM*
COc1ccccc1-c1nc(-c2ccc(C)nc2OC)no1	3.98µM*	-4.3%	8.2µM*	12.6µM*	2µM*	4.26µM*
CC(=O)Nc1ccc(Cc2ccc3[nH]c(=O)cc(C)c3c2)cc1	-2.9%	0.8%[7.66 µM]	20.6µM*	8.1%[9.22 µM]	-0.5%	2.6%
COC(=O)[C@H](COC(C)(C)C)NC(=O)O[C@@H]1C(=O)c2ccc(OC)cc2O[C@H]1c1ccc2c(c1)OCO2	.	-2.1%	.	-4.7%	.	.
Cc1cccc(NC(=S)NC(=O)/C=C/c2ccco2)c1	-29.5%	0.5%	?	6.6%	-9.9%	?
COc1ccc(/C=N/Nc2cc(OC)ncn2)cc1	3.55µM*	.	1.84µM*	.	1µM*	0.953µM*
SMILES	NPC1 promoter act	KinaseGlo FLuc	ELG1 genotoxic	SMN2 splice enh	Rab9 prom act	FLuc counter
Cc1ccc(/C=N\NC(=O)/C(=C\Nc2nccc(C)n2)NC(=O)c2ccccc2)cc1	-3.7%	.	-3.1%	.	-2.4%	15.1µM*
CC(=O)c1sc2nc(-c3cccs3)ccc2c1N	18.4%	-0.9%	11.6µM*	?	3.55µM*	7.57µM*
CCN=c1scc(C)n1/N=C/c1ccc(O)c(O)c1O	1.1%	-12.6%	-3.8%	-15.4%	20.2%	3.38µM*
Cc1ccccc1OCC(=O)Nc1ccncc1	-5.5%	.	1.7%	.	-4.3%	?
CCc1ccc(CNC(=O)c2cc3c(=O)n(Cc4cccs4)ccc3nc2C)cc1	.	.	.	.	.	2.0%
O=C(NCc1cccc(Br)c1)c1cnn(-c2ccc(F)cc2)c1-n1cccc1	.	.	.	.	.	-19.2%
Oc1oc(-c2cccc3ccccc23)nc1/C=N/c1nccs1	-5.6%	4.4%	3.8%	3.0%	-0.1%	2.8%
CCN(CC)CCNC(=O)c1cn(CC)c2cc(N3CCN(C)CC3)c(F)cc2c1=O	1.2%	.	-0.3%	.	-6.4%	-0.2%
COC(=O)c1ccc(C(=O)OC)c(NC(=O)N2CC3CCCN3c3ccccc32)c1 (stereo not given)	.	.	.	.	.	0.0%
C[C@]12c3[nH]c4cc(-c5ccco5)ccc4c3CCN1C(=O)[C@@H](CC(=O)NCc1ccco1)C[C@@H]2C(=O)N1CCOCC1	.	.	-0.2%	.	.	.
CCCn1c(=O)[nH]c(=O)c2c1nc(-c1cc([N+](=O)[O-])ccc1Cl)n2CCOC	-0.5%	.	-2.9%	.	3.5%	0.2%
COc1ccc(-c2nc3ccc([N+](=O)[O-])cc3o2)cc1	1.58µM*	-6.0%	6.51µM*	11.2µM*	1.12µM*	0.757µM*
Cn1ccc2c(OCC(=O)NCc3ccccc3Cl)cccc2c1=O	.	.	.	.	.	2.6%
Cc1cc(/C(N)=N/OC(=O)c2ccccc2Cl)no1	1.12µM*	.	?	.	0.501µM*	1.69µM*
CCCCOc1cccc(C(=O)Nc2ccc(S(=O)(=O)Nc3cc(C)on3)cc2)c1	-7.2%	.	4.1%	.	-1.2%	19µM*
Cc1ccc(NC(=O)CC2Nc3ccccc3NC2=O)cc1C (stereo not given)	.	.	.	-5.9%	.	-12.3%
CCC(C)NC(=O)c1ccc(Cn2c(=O)c3cccn3c3cccnc32)cc1 (stereo not given)	.	.	.	.	.	0.2%
COc1ccccc1NC(=O)N1CCCC1C(=O)NCc1ccccc1Cl (stereo not given)	-2.0%	.	-2.7%	.	3.2%	0.5%
O=S(=O)(Nc1cc(Sc2ncn[nH]2)c(O)c2ccccc12)c1ccccc1	3.3%	-0.7%	-12.8%	-112.6%	1.4%	10.7µM*
O=C(Nc1cccnc1)c1cc(-c2cccs2)on1	0.4%	-10.0%	0.6%	-11.9%	?	1.69µM*
O=C(Nc1nc2ccccc2[nH]1)c1ccccc1O	1.78µM*	.	?	.	0.891µM*	2.69µM*
O=C(NC1CC(=O)N(c2ccc(F)cc2)C1)c1cc2ccccc2o1 (stereo not given)	.	.	.	.	.	-1.9%
CCc1nc(Nc2ccc(N3CCN(C(C)=O)CC3)cc2)c2oc3ccccc3c2n1	5.0%	.	-31.2%	.	-2.5%	?
Cc1cc(C(=O)COc2ccc(F)cc2Br)c(C)n1C1CC1	16.8%	.	-0.5%	.	?	10.7µM*
CCCCC(=O)OCC(=O)Nc1ccc(C)c(F)c1	0.6%	0.7%	1.8%	-12.5%	-7.6%	16.9µM*
Cc1onc(NC(=O)NC(=O)c2ccccc2F)c1Br	17.6%	.	?	.	18.3%	?
